These results are taken from PubChem BioAssay (EPA / NIEHS).

The source made the active and inactive calls. How the source made its calls: active means hit-call score of the fitted dose curve at least 0.9, where 1 is the maximum; inactive means score below 0.9.

For the experiment, the target named is Transcription factor E2F1 (Homo sapiens) (UniProt Q01094). The experiment is described as follows: ATG_E2F_CIS: Attagene CIS-FACTORIAL HepG2 Assay for human E2F Transcription Factor 1 (AID 2282935). Particulars: HepG2 Attagene cis-reporter, E2F reporter RNA transcripts; actives raise or lower the signal. As for the experimental part: ATG_CIS is a cell-based, multiplexed-readout assay that uses HepG2, a human liver cell line, with measurements taken at 24 hours after chemical dosing in a 24-well plate.ATG_E2F_CIS is one of 52 assay component(s) measured or calculated from the ATG_CIS assay. It is designed to make measurements of mRNA induction, a form of inducible reporter, as detected with fluorescence intensity signals by Reverse transcription polymerase chain reaction (RT-PCR) and Capillary electrophoresis technology.Data from the assay component ATG_E2F_CIS was analyzed into 1 assay endpoint. This assay endpoint, ATG_E2F_CIS, was analyzed with bidirectional fitting relative to DMSO as the negative control and baseline of activity. Using a type of inducible reporter, measures of mRNA for gain or loss-of-signal activity can be used to understand the reporter gene at the transcription factor-level as they relate to the gene E2F1. Furthermore, this assay endpoint can be referred to as a primary readout, because this assay has produced multiple assay endpoints where this one serves a reporter gene function. To generalize the intended target to other relatable targets, this assay endpoint is annotated to the dna binding intended target family, where the subfamily is E2F transcription factor.
Sequence of Transcription factor E2F1 (Homo sapiens) (Q01094 whole entry, looked up): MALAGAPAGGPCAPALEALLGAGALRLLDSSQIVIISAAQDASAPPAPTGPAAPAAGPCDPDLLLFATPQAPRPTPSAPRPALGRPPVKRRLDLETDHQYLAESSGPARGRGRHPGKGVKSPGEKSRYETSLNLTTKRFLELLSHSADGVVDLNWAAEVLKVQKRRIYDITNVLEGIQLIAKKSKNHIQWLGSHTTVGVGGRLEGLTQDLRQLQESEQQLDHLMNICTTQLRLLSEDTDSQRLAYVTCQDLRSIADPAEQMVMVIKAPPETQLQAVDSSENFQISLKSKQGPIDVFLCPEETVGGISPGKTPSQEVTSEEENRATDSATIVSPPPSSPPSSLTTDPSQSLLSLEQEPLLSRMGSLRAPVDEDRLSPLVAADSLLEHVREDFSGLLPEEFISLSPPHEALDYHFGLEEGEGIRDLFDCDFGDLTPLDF
Human liver HepG2 cells are transiently transfected with multiple reporter transcription units (MRTUs) in 6-well plates using FuGene 6 reagent (Roche; 3 ml FuGene/1 mg DNA). The MRTU constructs are regulated by a cis-regulating element (promoter). […] A major difference between the CIS and TRANS system is that in CIS activities of endogenous TFs are measured, whereas the TRANS assay evaluates changes in activities of exogenous, chimeric NR-Gal4 proteins. […] At the end of 24 hour incubation, total RNA was isolated using TriZol reagent (Invitrogen). The isolated RNA is then reverse-transcribed using oligo(dT) primer and Mo-MLV reverse transcriptase (Invitrogen) with DNAse I (Ambion) treatment for 30 min. The one-tenth of the produced cDNA was amplified by PCR using Taq DNA polymerase (Invitrogen) and two reporter sequence-specific primers. The PCR products were fluorescently labeled by primer extension with 6-arboxyfluorescein (6-FAM) 5'-labeled reporter sequence-specific primer (2 min at 95 C, 20 s at 68 C and 10 min at 72 C) and these products were digested with 5U of HpaI (New England Biolabs) for 2h at 37 C. The fragments were purified using Qiaquick PCR columns (Qiagen), analyzed on an ABI 3130xL genetic analyzer (Applied Biosystems) with peak positions identified by using a set of X-rhodamine (ROX)-labeled MapMarker1000 molecular weight standards (BioVentures). The raw capillary electrophoresis data was processed using Attagraph software (Attagene).
As for `O=C(Oc1ccccc1)c1ccc2ccccc2c1O`, the outcome was inactive. With `COc1ccc2nc(N)sc2c1` the entry was “inactive”. On to `CC(C)(C)c1n[nH]c(=O)n(N)c1=O`, for which the outcome was inactive. `Cc1ccc(OC(=O)CC(C)C)cc1`: the result was inactive. Regarding `O=C(O)CCCC[C@@H]1SC[C@@H]2NC(=O)N[C@@H]21`, the compound was classed as inactive.

`CC(C)c1ccc2c(C(C)C)cc(C(C)C)c(S(=O)(=O)O)c2c1`: the compound was classed as inactive.

On to `CC(C)COC(=O)C=Cc1ccccc1`, for which the result was inactive. On to `COC(=O)/C=C/C(C)=C\C=C\C(C)=C\C=C\C=C(C)\C=C\C=C(C)\C=C\C(=O)O`, for which the compound was classed as inactive. Consider `COC(=O)c1cc(Cl)ccc1[N+](=O)[O-]`, for which the compound was classed as inactive. As for `CCO[Si](C)(OCC)OCC`, the result was inactive. The entry for `CCOC(=O)Cc1cccc2ccccc12` is “inactive”; for `C=CC(C)(CCC=C(C)C)OC(=O)CC(C)C` (stereo not given) it is “inactive”; for `COc1ccc(C(Cl)=C(c2ccc(OC)cc2)c2ccc(OC)cc2)cc1` it is “inactive”. `CC(C)CCCCCOC(=O)CCS`: the compound was classed as inactive.

Take `CCCCCCCCCCCCCCCCCC#N`: the call was inactive. On to `CC(=O)Nc1nnc(S(N)(=O)=O)s1`, for which the call was inactive. As to `CCCCCCC1(C)CCC(=O)O1` (stereo not given), the call was inactive.

Regarding `Cc1ccccc1C`, the compound was classed as inactive.

As for `O=C1c2cccc(O)c2C(=O)c2c(O)cc(CO)cc21`, the outcome was inactive. Regarding `COc1cc(C)ccc1C(C)C`, the call was inactive. In the case of `CC1=NN(c2cc(S(=O)(=O)O)ccc2Cl)C(=O)C1N=Nc1ccccc1` (stereo not given), the compound was called inactive. With `S=C(NC1CCCCC1)NC1CCCCC1` the entry was “inactive”; with `O=C(Cl)c1cc(C(=O)Cl)cc(C(=O)Cl)c1`, “inactive”. `C=C[Si](OC(C)=O)(OC(C)=O)OC(C)=O`: the result was inactive. Regarding `CN(C)CCCN(C)C`, the compound was classed as inactive.

With `CCCCC/C=C\CCC=O`, the call was inactive. `CCCCCCCCCCCSCC(=O)O`: the result was inactive. As to `O=S(=O)(O)c1ccc2cc(O)c(S(=O)(=O)O)cc2c1`, the call was inactive. Regarding `CC(=O)c1ccc2c(c1)CCCC2`, the result was inactive. The entry for `CC(=O)c1ccc[nH]1` is “inactive”. As to `CC(C)(C)c1ccc(N)cc1`, the result was inactive. With `CCCCCCOC(=O)C(C)CC` (stereo not given) the entry was “inactive”; with `CC(=O)[C@@]1(O)CC[C@H]2[C@@H]3C[C@H](C)C4=CC(=O)C=C[C@]4(C)[C@@]3(F)[C@@H](O)C[C@@]21C`, “inactive”; with `c1cc(N(CC2CO2)CC2CO2)ccc1OCC1CO1` (stereo not given), “inactive”. `O=S(=O)(Oc1ccc(Cl)cc1Cl)c1ccccc1`: the compound was classed as inactive. Consider `C=COCCCC`, for which the outcome was inactive. Regarding `CCCCNc1ccc(NCCCC)c2c1C(=O)c1ccccc1C2=O`, the call was inactive. The entry for `CCCc1ccc(OC)cc1` is “inactive”. The entry for `Cc1cccc(N)n1` is “inactive”; for `CCOc1nc(F)cc2nc(S(=O)(=O)Nc3c(Cl)cccc3C(=O)OC)nn12` it is “inactive”.
